# Source: ChEMBL document CHEMBL3988442, “University of Dundee, Small-Polar-MMV Screening Library” (2021)
# In all, about 85,000 compounds went through this assay and about 440 (0.52%) showed an effect of 50% or more. The list comes from a sample in which strong results are over-represented; it also holds similar structures and randomly drawn compounds.
# Assay: In vitro enzyme assay to detect hydrolysis of chlorophenol red-beta-D-[…] directly proportional to the number of Toxoplasma stably expressing beta-galactosidase
# Type: functional, organism-based, Toxoplasma gondii
# Parameters: scale not given: in the data most compounds retested in dose-response had high values
Structure (SMILES),Percent Effect (50 µM) [%],Percent Effect (10 µM) [%]
O=C(NCCC1=CCCCC1)c1cc(-c2ccc(O)cc2)n[nH]1,,74.79
COc1ccccc1C1(CNc2snc(Cl)c2C#N)CCCC1,,2.513
CC(C)c1cc(NC(=O)c2ccncc2)[nH]n1,,64.12
CC1(C)CCN(C(=O)Nc2ccsc2)CCS1(=O)=O,14.26,
O=C(CN1CCCC(c2noc(C3CC3)n2)C1)N1CCCC1 (configuration not stated),,4.609
O=C(NCCSC1CCCC1)c1cnccn1,,0.9702
Cc1cc(C)n(CC2CN(CC3CCCC3)CCO2)n1 (configuration not stated),,-2.525
Oc1ccccc1CN1CCCCCC1c1cccs1 (configuration not stated),,10.91
O=C(CN1C(=O)CC2(CCCCC2)C1=O)NC1CC1,-7.096,
O=S(=O)(NCC1(O)CCOc2ccccc21)c1ccc(Br)s1 (configuration not stated),,53.2
CN(C)CCCNCCC(c1ccccc1)C1CCOC(C)(C)C1.O=C(O)C(=O)O (configuration not stated),,13.16
CNc1ncc2c(n1)CN(CCc1ccc(F)cc1)C2=O,,-13.73
NC(=O)C1CCCN1C(=O)C1CCNCC1 (configuration not stated),-2.32,
O=C(NCCc1cccs1)c1cc[nH]n1,7.034,
Cc1nn(C)c2nc(-c3ccccn3)nc(NCCCOC(C)C)c12,,-3.21
Cn1cc(CN2CC(C(=O)Nc3ccccc3)C3(CCOCC3)C2)cn1.O=C(O)C(F)(F)F (configuration not stated),,-1.627

Structure (SMILES),Percent Effect (50 µM) [%],Percent Effect (10 µM) [%]
CCn1nc(CC(C)C)cc1C(=O)N1CCC(N)C1 (configuration not stated),-11.21,
O=c1cc(-c2cc(O)cc(CCC3CCCCN3)c2)cc[nH]1 (configuration not stated),,0.1729
CCNCCCNCc1ccc2c(c1)n(C)c(=O)n2C,0.7261,
CC(C)CNc1cc(-c2c[nH]nc2C2CCN(C(=O)C3CC3)C2)ccn1 (configuration not stated),,86.59
CCn1c(NCC2CCCO2)nc2c(C)nn(C)c2c1=O (configuration not stated),,22.67
CCNc1ncc(C(=O)N2CCCCC2)s1,3.681,
O=C(N[C@@H]1CCOC[C@H]1O)c1ccncc1,-0.1422,
CCN1C[C@H]2CCN(C(=O)NC)CC[C@H]2S1(=O)=O,,59.16
CCCn1cnnc1CNC,0.9072,
CCC(=O)N1CCN(c2nc(C)nc3c(C)nn(C)c23)CC1,,56.36
Cc1nnc(CNC(=O)Nc2ccc(F)cc2)o1,-6.078,
COc1cc2cc(C(=O)NC(C)C(=O)O)n(C)c2c(OC)c1OC (configuration not stated),,17.43
COc1ccc(OC)c(N2C(=O)CCC2=O)c1,-4.608,
c1coc(CN2CCn3c(CN4CCOCC4)nnc3C2)c1,,4.961
COc1ccc(C(=O)N2CCC(Oc3cccc(C)c3)(C(=O)O)CC2)o1,,-1.229
COC(=O)c1ccc(C(=O)NC2(C#N)CCCC2)cc1,-9.94,
